The values below come from PubChem BioAssay (NCI).

What all share (test): NCI-60 one-dose screen, 48 h (100 = growth as untreated, 0 = no growth, -100 = all killed)
Holding throughout (details): 10 µM unless noted

Test [1] deals with SR leukemia.
The test system of test [2] is RPMI-8226 leukemia.
Test [3] has as its system OVCAR-8 ovarian.
In test [4] the test system is OVCAR-5 ovarian.
Test [5] concerns OVCAR-4 ovarian.
Test [6] deals with SK-OV-3 ovarian.
For test [7], the system named is IGROV1 ovarian.
The test system of test [8] is OVCAR-3 ovarian.
Test [9] has as its system HS 578T breast.
Test [10] has as its system NCI/ADR-RES ovarian.

About 83,000 compounds went through this panel and 20% of them were active in at least one assay; those are over-represented in the sample as a whole.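 Negative percent growth values reflect cell death: -40 means 40% of the cells present at the start died, and -100 means all died.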 Unmarked numbers belong to inactive results. Active and inactive are the calls of the source. How the source made its calls: active means growth percent below 10; inactive means the rest.

Turning to `COc1cc(N2C(=O)[C@H](O)C2c2ccc(SC)cc2)cc(OC)c1OC` (stereo partly drawn), the growth in test [1] was 3.99% (active); in test [2], 9.69% (active); in test [3], 6.99% (active); in test [4] it was 80.3%; in [5] it was 56.5%; in test [6], 3.02% (active). The growth in test [7] was 31.4%; in test [8] it was -11.9% (active); in [9] it was 34.9%.

As for `COC(C(=O)[C@@H](O)[C@@H](C)O)[C@@H]1Cc2cc3cc(O[C@H]4C[C@@H](O[C@H]5C[C@@H](O)[C@H](O)C(C)O5)[C@H](O)C(C)O4)cc(O)c3c(O)c2C(=O)[C@H]1O[C@H]1C[C@@H](O[C@H]2C[C@@H](O[C@H]3C[C@@H](OC)[C@H](O)C(C)O3)[C@@H](O)C(C)O2)[C@H](O)C(C)O1` (stereo partly drawn), the growth in [1] is 33.9%; in test [2], 50%; in test [3], 42.4%; in test [4] it was 54.3%; in [5], 64.5%; in [6] it was 32.3%. The growth is 32.4% in test [7], 61% in test [8], 46.2% in test [9] and 97.5% in test [10].

Turning to `C=CCc1c(O)c(C(=O)/C=C/c2ccc(Cl)cc2)c(OC)c2ccoc12`, the growth in [1] was 17.7%; in [2], 8.82% (active); in test [3], 42.6%; in test [4], 100%; in test [5], 57.3%; in test [6] it was 66.4%. The growth is 43.3% in test [7], 32.8% in test [8] and 81% in test [9].

As for `COC(=O)[C@H]1CCCN1C[C@@H](O)CN1C(=O)/C(=C\c2cc(OC)c(OC)c(OC)c2)c2ccccc21`, the growth in test [1] was 78%; in [2] it was 91.4%; in test [3], 92.1%; in test [4], 123%; in test [5] it was 90.6%; in [6], 108%. Moreover, the values for the growth in test [7], in test [8] and in test [9] were 102%, 105% and 99.6%, respectively.

As to `O=C1N[C@@H]2NC(=[N+]3CCOCC3)N[C@@H]2N1`, the growth in test [1] is 111%; in [2] it was 106%; in [3], 105%; in test [4], 97.9%; in [5], 107%; in [6], 104%. Besides, the growth in test [7] was 104%; in [8], 117%; in [9], 98.2%; in [10] it was 102%.

Turning to `COc1ccc(/C=N/C2=C(C#N)C(c3cccc(Cl)c3)c3c(ccc4ccccc34)O2)cc1` (stereo not drawn), the growth is 17.7% in test [1]; 17.4% in [2]; 47.1% in test [3]; 62.3% in [4]; 52.8% in test [5]; 52.4% in [6]. Moreover, the growth in test [7] is 32.9%; in test [8], 12.5%; in test [9], 15.9%.

In the case of `CCS/C(Nc1ccccc1)=C(\C#N)C(=O)N/N=C/c1ccc(Cl)cc1Cl`, the growth in [1] is 19.5%; in [2], 9.68% (active); in test [3] it was 28.6%; in test [4] it was 72.5%; in [5] it was 56.5%; in test [6], 15.5%. Besides, the growth in test [7] was 49.1%; in test [8] it was 1.46% (active); in test [9], -6.44% (active).

Turning to `CC(=O)N1N=C(c2ccc(Nc3nc(Nc4ccc(Cl)cc4)nc(Nc4ccc(Cl)cc4)n3)cc2)CC1c1ccco1` (stereo not drawn), the growth was 64.9% in [1]; 34.5% in [2]; 83.2% in test [3]; 105% in test [4]; 97.3% in test [5]; 124% in test [6]. In addition, the growth in test [7] is 89.4%; in [8], 104%; in test [9] it was 114%.

On to `CN(C)CCCn1c2c(c3ncccc3c1=O)C(=O)c1ccccc1-2`, for which the growth in [1] was 15.2%; in [2], 38.2%; in test [3], 31.3%; in [4], 46.5%; in test [5], 61.8%; in [6], 69.6%. In addition, the growth in test [7] was 43.8%; in [8], 57.4%; in [9], 75.8%.

In the case of `C=C(C)[C@@H]1CC[C@]2(C(=O)NCC#CCN3CCN(C)CC3)CC[C@]3(C)[C@H](CC[C@@H]4[C@@](C)(CCC#N)[C@H](C(=C)C)CC[C@]43C)[C@@H]12`, the growth in [1] was -12.1% (active); in test [2], 33.6%; in [3], 70.7%; in test [4] it was 64.5%; in test [5] it was 52.8%; in test [6] it was 72.6%. The growth in test [7] was 43.5%; in test [8], 54.2%; in test [9] it was 65.5%.

Consider `COC1C[C@H](O[C@@H]2C[C@H](O[C@@H]3C[C@H](O[C@@H]4C(=O)c5c(cc6cc(O[C@H]7C[C@@H](O[C@H]8C[C@@H](O)[C@H](O)C(C)O8)[C@H](O)C(C)O7)c(C)c(O)c6c5O)C[C@H]4C(OC)C(=O)[C@@H](O)[C@@H](C)O)OC(C)[C@H]3O)OC(C)[C@@H]2O)OC(C)[C@@H]1O` (stereo partly drawn), for which the growth in test [1] is 10.2%; in [2], -1.8% (active); in [3] it was 2.54% (active); in test [4], 14.2%; in test [5], 12.1%; in [6] it was 16.6%. For the same compound, the results for the growth in [7], in test [8] and in test [9] were 9.46% (active), 3.14% (active) and 7.26% (active), respectively.

On to `CC1=Nc2cnc(Nc3ccc(OCCN4CCCC4)cc3)nc2Nc2ccccc21`, for which the growth in [1] is 58.1%; in test [2], 78%; in [3], 80.6%; in test [4] it was 74%; in test [5], 62.9%; in test [6] it was 43.8%. Besides, the growth in [7] is 23.1%; in [8], 76.4%; in [9] it was 41.5%.

`O=C(Cn1c(=O)sc2ccccc21)NNS(=O)(=O)c1ccccc1[N+](=O)[O-]`: the growth was 96% in test [1]; 98.4% in test [2]; 99.4% in test [3]; 100% in test [4]; 117% in [5]; 103% in test [6]. Besides, the values for the growth in [7], in test [8] and in test [9] were 102%, 99.3% and 103%, respectively.

For `O=C(O)[C@@H]1c2ccccc2-c2ccccc2[C@H]1C(=O)O`, the growth is 116% in test [1]; 100% in [2]; 78.4% in test [3]; 83.2% in [4]; 98% in test [5]; 103% in test [6]. The values for the growth in test [7], in [8] and in test [9] were 80.7%, 104% and 94.3%, respectively.
